The list is not random: actives were taken first. Their share in the collection is about 28%.
CYP2C19 inh: inhibitors of human CYP2C19; P33261; inhibition, % at 5 µM; 96,000 compounds, 21% hits; CYP2C19 Supersomes, luciferin-H EGE luminescence, 30 min; AID 778;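 active = CYP2C19 inhibition above a set limit at 5 µM in the primary screen, cut at about 50% in these data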
D1 mod: allosteric modulators of human D1 dopamine receptor | HEK293 D1, CRE-luciferase, dopamine EC30 potentiation; actives deviate in either direction | B-score at 10 µM | 58,000 compounds, 5.9% hits | AID 641;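 active = luminescence count or its row- and column-corrected plate score outside the 99.7% band of the plate's sample wells, on either side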
CYP2C19 activ: increases human CYP2C19 enzyme activity | AID 1025 | activation factor at 5 µM | 96,000 tested, under 10 active | recombinant CYP2C19, luciferin-H EGE luminescence; stronger effect = higher value; 0 = fully inhibited enzyme, 1 = untreated enzyme | P33261;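 active = activation factor of at least 2 at 5 µM in the primary screen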
DAT uptake mod: changed human dopamine transporter uptake under cocaine IC80. LLC-PK1 hDAT cells, [14C]-dopamine uptake with cocaine IC80; actives deviate in either direction. B-score at 10 µM. 110,000 compounds, 1.3% hits. AID 449768;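 active = Z score or B-score, a plate-position-corrected score, falls beyond the plate's 99.7% confidence bounds, in either direction; inactive = both scores lie inside the 99.7% bounds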
CYP2C9 inhib: blocks human cytochrome P450 2C9. CYP2C9 Supersomes, luciferin-H conversion, luminescence. AID 777. inhibition, % at 5 µM. 96,000 compounds, 20% hits;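 active = blocking of liver enzyme CYP2C9 beyond about 50% at 5 µM, limit read from the data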
Target sequence (P11712 whole entry, looked up): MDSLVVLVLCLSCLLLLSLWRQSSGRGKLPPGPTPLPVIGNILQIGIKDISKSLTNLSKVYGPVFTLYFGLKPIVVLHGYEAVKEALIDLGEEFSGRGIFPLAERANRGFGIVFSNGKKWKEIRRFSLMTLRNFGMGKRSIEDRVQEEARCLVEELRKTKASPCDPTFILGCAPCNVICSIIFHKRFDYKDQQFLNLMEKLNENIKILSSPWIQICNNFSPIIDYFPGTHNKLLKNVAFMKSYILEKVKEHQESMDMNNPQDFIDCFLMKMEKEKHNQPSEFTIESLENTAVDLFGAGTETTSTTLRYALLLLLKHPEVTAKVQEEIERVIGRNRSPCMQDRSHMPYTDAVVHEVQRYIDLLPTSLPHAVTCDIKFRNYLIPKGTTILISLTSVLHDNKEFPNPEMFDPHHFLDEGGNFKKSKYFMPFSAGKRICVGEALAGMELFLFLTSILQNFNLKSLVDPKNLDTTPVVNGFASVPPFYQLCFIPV
CYP2C9 act: activators of human CYP2C9 | activation factor at 5 µM | AID 1024 | P11712 | 96,000 compounds, 1.4% hits | recombinant CYP2C9, luciferin-H conversion, luminescence; stronger effect = higher value; factor 1 = untreated enzyme, 0 = blocked;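 active = activation factor of 2 or more for CYP2C9 at a 5 µM dose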
Each line names hits and unclear results; the compound was inactive in the other large screens.

C=C(C)COc1ccc(-c2[nH]ncc2Oc2cccc(OC)c2)c(O)c1	CYP2C19 inh 93, CYP2C9 inhib 100
Cc1ccnc(NC2OC(=O)c3ccccc32)c1 (stereo not given)	none (no result: D1 mod)
S=c1[nH]nc(-c2ccncc2)n1Cc1ccccc1	none
Nc1cc(-c2ccc(Cl)cc2)nn1S(=O)(=O)c1cccc2nsnc12	CYP2C19 inh 93.6, CYP2C9 inhib 86.0 (no result: D1 mod)
CCC(C)C(=O)N1CCc2cc(-c3csc(N)n3)ccc21 (stereo not given)	CYP2C19 inh 78, CYP2C9 inhib 70
COc1ccc2[nH]cc(CCNC(C)=O)c2c1	none (no result: CYP2C19 inh, D1 mod, CYP2C19 activ, CYP2C9 inhib, CYP2C9 act)
Cc1ccc(-n2nnc(-c3ccnc4ccccc34)n2)cc1	none (no result: CYP2C19 inh, D1 mod, CYP2C19 activ, CYP2C9 inhib, CYP2C9 act)
CC(=O)Nc1ccc(SCC(=O)N(CCC#N)c2cc(C)cc(C)c2)cc1	CYP2C19 inh 81.7, CYP2C9 inhib 70.1 (no result: D1 mod)
O=C(NCCOC(=O)C1COc2ccccc2O1)C1COc2ccccc2O1 (stereo not given)	CYP2C19 inh 88, CYP2C9 inhib 69
COC(=O)c1ccccc1NC(=O)CN1CCC(C(=O)c2ccc3c(c2)OCCO3)CC1	CYP2C19 inh 81, CYP2C9 inhib 78
Oc1ccc(Nc2nc(-c3ccc4ccccc4c3)cs2)cc1	none (no result: D1 mod)
Cc1ccc(CNCCC2=CCCCC2)cc1	CYP2C19 inh 94 (no result: D1 mod)
CC(=O)Nc1sc2c(c1C(c1ccccc1Cl)N1CCN(CCO)CC1)CCCC2 (stereo not given)	none (no result: CYP2C19 inh, D1 mod, CYP2C19 activ, CYP2C9 inhib, CYP2C9 act)
N=C1C(c2nc3ccccc3c(=O)[nH]2)=C(O)CN1c1ccccc1	CYP2C9 act 2.2 (no result: D1 mod)
Cc1cc2cc(C(c3nnnn3Cc3ccccc3)N3CCc4ccccc43)c(=O)[nH]c2cc1C (stereo not given)	CYP2C9 inhib 68 (no result: D1 mod, DAT uptake mod)
Cc1cccc(NC(=O)CN2NS(=O)(=O)c3ccccc3C2=O)c1	CYP2C9 inhib 59 (no result: D1 mod)
O=C(NC1CC1)C1=C[C@H](c2ccc(C(F)(F)F)cc2)C[C@H](OCc2ccc(CO)cc2)O1	none (no result: CYP2C19 inh, D1 mod, CYP2C19 activ, CYP2C9 inhib, CYP2C9 act)
O=C(N1CCOCC1)N1CCN(S(=O)(=O)N2CCOCC2)CC1	none
CC/C(CC(C)(C)c1ccccc1)=N\O	CYP2C19 inh 78.6 (no result: DAT uptake mod)
O=C1CC(N2CCN(c3ccc(S(=O)(=O)N4CCOCC4)cc3)CC2)C(=O)N1Cc1ccccc1 (stereo not given)	none
Clc1ccc(Cn2cc(Br)cn2)cc1Cl	CYP2C19 inh 72
Nc1nc(SCC(=O)NC2CCCCCC2)[nH]c(=O)c1-c1ccccc1	none (no result: D1 mod)
COc1ccc(CNC(=O)CSc2nc(-c3ccccc3)cc(-c3cccs3)c2C#N)cc1	CYP2C9 inhib 68.6 (no result: D1 mod)
COC(=O)c1sc(NC(=O)C(C)C)c(C(=O)OC)c1C	CYP2C19 inh 53 (no result: D1 mod)
CCOc1cc(N2CCOCC2)c(OCC)cc1NC(=O)COC(=O)CCc1c[nH]c2ccccc12	none
CN(C(=O)CSc1nc2c(c(=O)[nH]1)CCCC2)C1CCCCC1	CYP2C9 inhib 69.3
COc1cccc(-c2cc(C(=O)Nc3cc(C)n(Cc4ccc(Cl)cc4)n3)no2)c1	none
CCCCN(C(=O)NC(=O)Nc1cc(C)ccc1C)S(C)(=O)=O	CYP2C9 inhib 56
Cc1cccc(NC(=O)CCOc2ccccc2)c1	DAT uptake mod -1.9 (no result: D1 mod)
Cc1ccc2c(c1)N(C(C)C(=O)NCCc1ccccc1)C(=O)CO2 (stereo not given)	CYP2C19 inh 97
O=C(NC1CCCCC1)c1ccc(CN2CCOCC2)cc1	none (no result: D1 mod)
Cc1cccc(OCC(=O)N/N=C\c2cc3c(cc2[N+](=O)[O-])OCO3)c1C	none (no result: D1 mod)
CC(C)Cn1c(Br)nc2c1c(=O)n(CCC#N)c(=O)n2C	none
COc1ccc(C2C3=C(CC(C)(C)CC3=O)Oc3ncn(CCCn4ccnc4)c(=N)c32)cc1 (stereo not given)	CYP2C9 inhib 78
CCCCOc1c(Br)cc(/C=C2\N=C(C)OC2=O)cc1OCC	none (no result: D1 mod)
C(=N\n1cnnc1)/c1cccc(OCCOc2ccccc2)c1	CYP2C19 inh 80.1
COC(=O)C(Cc1ccc(OC(=O)c2ccc(C)cc2)cc1)N1Cc2ccccc2C1=O (stereo not given)	CYP2C9 inhib 50 (no result: D1 mod)
Cc1ccccc1-c1ccc(C=Nc2c(C)n(C)n(-c3ccccc3)c2=O)o1	none
Cc1nc(CCNC(=O)COc2ccccc2)cs1	none
N#Cc1cccc(NC(=O)COc2ccc(-n3ccnc3)cc2)c1	CYP2C19 inh 100.0, CYP2C9 inhib 98.6 (no result: D1 mod)
CN(c1ccccc1C(=O)N1CCN(c2ccccc2)CC1)S(C)(=O)=O	none (no result: CYP2C19 inh, D1 mod, CYP2C19 activ, CYP2C9 inhib, CYP2C9 act)
COc1ccccc1-c1cc(C(=O)NCc2ccc(F)cc2)no1	CYP2C9 act 3
O=C(CSCc1ccc(F)cc1)N1CCOCC1	CYP2C19 inh 56 (no result: D1 mod)
CSC1=NC2C(N1)N(C)C(=O)N2C (stereo not given)	none (no result: D1 mod)
O[C@@H]([C@H](O)[C@H](O)CBr)[C@H](O)CBr	none (no result: CYP2C19 inh, D1 mod, CYP2C19 activ, CYP2C9 inhib, CYP2C9 act)
CCOc1ccccc1N1CCN(CC(O)COc2ccc3c(C)cc(=O)oc3c2)CC1 (stereo not given)	none (no result: D1 mod)
CCCCn1nc2cc(C(=O)NC3CCCc4ccccc43)ccc2c1OCC (stereo not given)	none (no result: D1 mod)
O=C(c1ccc(Cn2cc([N+](=O)[O-])cn2)o1)N1N=C(C(F)F)CC1(O)C(F)F (stereo not given)	CYP2C9 inhib 62 (no result: D1 mod)
Cc1ccc(NC(=O)C2CCN(S(=O)(=O)c3cnc[nH]3)CC2)nc1	none
O=S1(=O)CCN(Cc2cccc(Cl)c2)CC1	none (no result: D1 mod)
Cc1cccc2c1NC(=O)C2(c1ccc(O)cc1)c1ccc(O)cc1	CYP2C19 inh 60, CYP2C9 inhib 79 (no result: D1 mod)
Cc1ccccc1-c1nc2sc3c(c2c(=O)n1N)CCCC3	none (no result: D1 mod)
CCCCN(C(=O)NC(=O)Nc1ccccc1OC)S(C)(=O)=O	none
Cc1cc2cc(C(c3nnnn3Cc3ccco3)N3CCc4ccccc4C3)c(=O)[nH]c2cc1C (stereo not given)	DAT uptake mod 3.9
c1ccc(-c2nnn(C34CC5CC(CC(C5)C3)C4)n2)cc1	none
COc1ccc(CCNC(=S)Nc2cc(C)cc(C)c2)cc1	CYP2C19 inh 62 (no result: D1 mod)
Cc1ccc(C)c(N2CCN(C(=O)c3cc(S(=O)(=O)N4CCOCC4)ccc3F)CC2)c1	none (no result: CYP2C19 inh, CYP2C19 activ, DAT uptake mod, CYP2C9 inhib, CYP2C9 act)
Cc1onc(-c2ccccc2)c1C(=O)Nc1ccc(S(=O)(=O)NC2=NCCCCC2)cc1	none
CCCCSCCCNC(=O)CS(=O)Cc1nc(-c2cccc(C)c2)oc1C (stereo not given)	CYP2C19 inh 85, CYP2C9 inhib 78
O=C(CSCc1cccc(Cl)c1)N1CCN(Cc2ccc3c(c2)OCO3)CC1	none (no result: D1 mod)
CC(C)C[C@H]1COCCS(=O)(=O)N1Cc1ccc(Cl)c(Cl)c1	none (no result: CYP2C19 inh, D1 mod, CYP2C19 activ, CYP2C9 inhib, CYP2C9 act)
COc1cc(NC(=O)c2ccccc2Cl)ccc1NC(=O)c1ccco1	none (no result: D1 mod)
Cc1ccc(CNC(=O)C2CC(c3cccc([N+](=O)[O-])c3)=NO2)o1 (stereo not given)	none (no result: D1 mod)
CC(C)C(=O)Nc1cccc(NC(=O)CCN2C(=O)c3ccccc3S2(=O)=O)c1	CYP2C19 inh 87, CYP2C9 inhib 97
N#Cc1cc(N)ccc1Sc1ccccc1	CYP2C9 act 2 (no result: D1 mod)
Cc1ccc(S(=O)(=O)N(CC(=O)NCc2ccco2)Cc2ccccc2F)cc1	CYP2C9 inhib 61.7
